Laboratory results as given in PubChem BioAssay (NCI).
The panel holds about 79,000 compounds, 15% with a hit somewhere; the sample as a whole holds those more often. Activity calls are given as the source filed them. No stated cut-off is given here; in the data, active means growth inhibition above about 70%; inactive means the rest. Where a SMILES comes first, the peptide text is derived from it.

Experiment: NCI Yeast Anticancer Drug Screen. Data for the bub3 strain (AID 167)
Conditions: S. cerevisiae bub3 mutant strain, at 50.0 µM, stronger effect = higher value
Method in brief: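 Readout: yeast growth inhibition, expressed relative to vehicle-only wells. The test organism is a mutant strain from a panel with lesions in DNA repair or checkpoint genes.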
For `CCOC(=O)CN=NNc1ccc([N+](=O)[O-])cc1`, the growth inhibition was 21.1% (inactive). In the case of `CC(C)(C)CC(C)(C)c1cc2c(O)c(c1)Cc1cc(C(C)(C)CC(C)(C)C)cc(c1O)Cc1cc(C(C)(C)CC(C)(C)C)cc(c1O)Cc1cc(C(C)(C)CC(C)(C)C)cc(c1O)Cc1cc(C(C)(C)CC(C)(C)C)cc(c1O)C2`, the growth inhibition is reported as 6.3% (inactive). In the case of `COC(=O)c1c[nH]c(C=O)c1C`, the growth inhibition is reported as 8.3% (inactive). With `COc1cc(C)c(N)cc1N` the growth inhibition was -1% (inactive). For `O=C(NCC(=O)N1CCCC1C(=O)OC(=O)C1CCCN1C(=O)CNC(=O)OCc1ccccc1)OCc1ccccc1` (stereo not given), the growth inhibition was 18.2% (inactive). With `CC(=O)c1cccc(NC(=O)OC2CCCC(C)C2)c1` (stereo not given) the growth inhibition was 54% (inactive). With `Cc1cc(=O)[nH]c(NN2C(Cl)C(=O)C2c2cccc(Cl)c2)n1` (stereo not given) the growth inhibition was -10.5% (inactive). In the case of `CN(C)/C=C(/N=C(C#N)C#N)C1OCCO1`, the growth inhibition is reported as 3.8% (inactive). For `O=C(Nc1cccc2c1[nH]c1c(-c3ccccc3)nccc12)c1ccccc1[N+](=O)[O-]`, the growth inhibition was 42.6% (inactive). For `CC[n+]1c(-c2ccccc2)c2cc(NCCCN)ccc2c2ccc(N)cc21`, the growth inhibition was 3.75% (inactive). With `COc1ccc(CC[N+]2=Cc3cc(OC)c(OC)cc3CC2)cc1OC` the growth inhibition was 2.7% (inactive). With `CC(C)CC(NC(=O)C(NC(=O)C(N)C(C)O)C(C)C)C(=O)O` (stereo not drawn) (H-Thr-Val-Leu-OH; configuration not given here) the growth inhibition was 4.75% (inactive). For `CN1CCOC(=O)C(C#N)=C1c1ccccc1`, the growth inhibition was -7.25% (inactive). With `CCN(CC)CCn1c2ccccc2c(=O)c2c(O)ccc(O)c21` the growth inhibition was 6.95% (inactive). In the case of `NC(Cc1ccccc1)C(=O)Nc1ccccc1` (stereo not given), the growth inhibition is reported as -22.1% (inactive). In the case of `C[N+](C)(C)C1=CC=CC=C1.Br[Br-]Br`, the growth inhibition is reported as 11.6% (inactive). For `O=c1c2cc([N+](=O)[O-])ccc2[nH]n1Cc1ccccn1`, the growth inhibition was -13.9% (inactive). In the case of `Clc1cc(Cl)cc(Nc2nc3ccccc3nc2-c2cccs2)c1`, the growth inhibition is reported as -29.1% (inactive). For `CCC(=O)OC1CCC2(C)C(=CCC3C2CCC2(C)C(C(C)CCCC(C)C)CCC32)C1` (stereo not given), the growth inhibition was -0.8% (inactive). With `C=CCNC(=O)OCCCl` the growth inhibition was -4.5% (inactive). With `Oc1c(N=Nc2ccccc2)c2ccccc2c2ccc3ccccc3c12` the growth inhibition was -8.2% (inactive). In the case of `NNCCSC1CCCCC1`, the growth inhibition is reported as -17% (inactive). With `CC(=O)c1ccc(OC(=O)Nc2ccc(Cl)cc2)cc1` the growth inhibition was 29.6% (inactive). For `CN(C)c1ccc(-c2nc(N)nc3c2CCCC3)cc1`, the growth inhibition was -6% (inactive). In the case of `O=C1/C(=C/c2ccc3c(c2)CCC3)Cc2cc3c(cc21)CCC3`, the growth inhibition is reported as -1.15% (inactive). For `CCCCCCC(=O)OCC`, the growth inhibition was 12.9% (inactive). With `Cc1ccc(C(C)C)c(O)c1NC(=S)N/N=C\c1cc(Cl)ccc1O` the growth inhibition was -14.2% (inactive). In the case of `O=C(O)c1cc(-c2ccccc2Cl)nc2cc3ccccc3cc12`, the growth inhibition is reported as -6.05% (inactive). For `CC1=NN(c2ccccc2)C(=O)/C1=C\c1ccccc1`, the growth inhibition was 33.5% (inactive). In the case of `CC(C)C(=O)CC(c1ccc(Cl)cc1)N1N=C(C(C)C)CC1c1ccc(Cl)cc1` (stereo not given), the growth inhibition is reported as 40% (inactive). With `COC(=O)CN(c1c(C)cc(C)c(N)c1C)S(=O)(=O)c1ccccc1` the growth inhibition was -11.3% (inactive). With `COc1ccc(C(=O)C2CC(=O)NC2=O)cc1` (stereo not given) the growth inhibition was -0.7% (inactive). In the case of `NS(=O)(=O)c1ccc(NC(=S)/N=C\c2c(O)[nH]c(=O)[nH]c2=O)cc1`, the growth inhibition is reported as -12.6% (inactive). In the case of `COc1ccc2c(c1)C(C)(C(N)=O)CCC2` (stereo not given), the growth inhibition is reported as -12.2% (inactive). In the case of `COc1c2occc2c(Br)c2ccc(=O)oc12`, the growth inhibition is reported as 51.8% (inactive). For `COC(=O)C1N=CSCC1(C)O` (stereo not given), the growth inhibition was -2.45% (inactive). In the case of `CC(=O)OCC1OC(n2cc(CBr)nn2)C(OC(C)=O)C(OC(C)=O)C1OC(C)=O` (stereo not given), the growth inhibition is reported as 1.7% (inactive). With `CCOC(=O)/C(=C(/N)C1OC(COC(c2ccccc2)(c2ccccc2)c2ccccc2)C2OC(C)(C)OC12)C1CC(=O)N(C)C1=O` (stereo not given) the growth inhibition was -7.35% (inactive). For `COc1ccc(C(O)c2ccc(C)cc2)cc1` (stereo not given), the growth inhibition was -27.4% (inactive). For `CN=S(=O)(OCCCCOS(=O)(=NC)c1ccc(C)cc1)c1ccc(C)cc1` (stereo not given), the growth inhibition was -23.4% (inactive).

Experiment: NCI Yeast Anticancer Drug Screen. Data for the mlh1 rad18 strain (AID 175)
Conditions: S. cerevisiae mlh1 rad18 strain growth inhibition; at 50.0 µM; stronger effect = higher value
Method in brief: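 Cells of a genetically altered yeast strain, deficient in DNA damage repair, were treated with compound. Their growth was then compared with that of vehicle-treated cultures to give inhibition.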
In the case of `CCOC(=O)CN=NNc1ccc([N+](=O)[O-])cc1`, the growth inhibition is reported as 7.7% (inactive). For `CC(C)(C)CC(C)(C)c1cc2c(O)c(c1)Cc1cc(C(C)(C)CC(C)(C)C)cc(c1O)Cc1cc(C(C)(C)CC(C)(C)C)cc(c1O)Cc1cc(C(C)(C)CC(C)(C)C)cc(c1O)Cc1cc(C(C)(C)CC(C)(C)C)cc(c1O)C2`, the growth inhibition was 24.2% (inactive). In the case of `COC(=O)c1c[nH]c(C=O)c1C`, the growth inhibition is reported as 8.8% (inactive). For `COc1cc(C)c(N)cc1N`, the growth inhibition was 15.7% (inactive). In the case of `O=C(NCC(=O)N1CCCC1C(=O)OC(=O)C1CCCN1C(=O)CNC(=O)OCc1ccccc1)OCc1ccccc1` (stereo not given), the growth inhibition is reported as -28.1% (inactive). With `CC(=O)c1cccc(NC(=O)OC2CCCC(C)C2)c1` (stereo not given) the growth inhibition was 43.1% (inactive). In the case of `Cc1cc(=O)[nH]c(NN2C(Cl)C(=O)C2c2cccc(Cl)c2)n1` (stereo not given), the growth inhibition is reported as -33% (inactive). With `CN(C)/C=C(/N=C(C#N)C#N)C1OCCO1` the growth inhibition was -1.7% (inactive). In the case of `O=C(Nc1cccc2c1[nH]c1c(-c3ccccc3)nccc12)c1ccccc1[N+](=O)[O-]`, the growth inhibition is reported as 51.5% (inactive). With `CC[n+]1c(-c2ccccc2)c2cc(NCCCN)ccc2c2ccc(N)cc21` the growth inhibition was 40.5% (inactive). For `COc1ccc(CC[N+]2=Cc3cc(OC)c(OC)cc3CC2)cc1OC`, the growth inhibition was 15.5% (inactive). For `CC(C)CC(NC(=O)C(NC(=O)C(N)C(C)O)C(C)C)C(=O)O` (stereo not drawn) (H-Thr-Val-Leu-OH; configuration not given here), the growth inhibition was -1.5% (inactive). In the case of `CN1CCOC(=O)C(C#N)=C1c1ccccc1`, the growth inhibition is reported as -3.15% (inactive). In the case of `CCN(CC)CCn1c2ccccc2c(=O)c2c(O)ccc(O)c21`, the growth inhibition is reported as -0.55% (inactive). For `NC(Cc1ccccc1)C(=O)Nc1ccccc1` (stereo not given), the growth inhibition was 10.5% (inactive). For `C[N+](C)(C)C1=CC=CC=C1.Br[Br-]Br`, the growth inhibition was -2.25% (inactive). For `O=c1c2cc([N+](=O)[O-])ccc2[nH]n1Cc1ccccn1`, the growth inhibition was 3.8% (inactive). With `Clc1cc(Cl)cc(Nc2nc3ccccc3nc2-c2cccs2)c1` the growth inhibition was -10.2% (inactive). With `CCC(=O)OC1CCC2(C)C(=CCC3C2CCC2(C)C(C(C)CCCC(C)C)CCC32)C1` (stereo not given) the growth inhibition was -12.2% (inactive). In the case of `C=CCNC(=O)OCCCl`, the growth inhibition is reported as 15.1% (inactive). In the case of `Oc1c(N=Nc2ccccc2)c2ccccc2c2ccc3ccccc3c12`, the growth inhibition is reported as 6.85% (inactive). For `NNCCSC1CCCCC1`, the growth inhibition was 2.8% (inactive). For `CC(=O)c1ccc(OC(=O)Nc2ccc(Cl)cc2)cc1`, the growth inhibition was 12.9% (inactive). In the case of `CN(C)c1ccc(-c2nc(N)nc3c2CCCC3)cc1`, the growth inhibition is reported as -34.2% (inactive). With `O=C1/C(=C/c2ccc3c(c2)CCC3)Cc2cc3c(cc21)CCC3` the growth inhibition was 4.75% (inactive). With `CCCCCCC(=O)OCC` the growth inhibition was 14.2% (inactive). With `Cc1ccc(C(C)C)c(O)c1NC(=S)N/N=C\c1cc(Cl)ccc1O` the growth inhibition was 17.4% (inactive). In the case of `O=C(O)c1cc(-c2ccccc2Cl)nc2cc3ccccc3cc12`, the growth inhibition is reported as 0.8% (inactive). In the case of `CC1=NN(c2ccccc2)C(=O)/C1=C\c1ccccc1`, the growth inhibition is reported as 21.6% (inactive). In the case of `CC(C)C(=O)CC(c1ccc(Cl)cc1)N1N=C(C(C)C)CC1c1ccc(Cl)cc1` (stereo not given), the growth inhibition is reported as 14.4% (inactive). With `COC(=O)CN(c1c(C)cc(C)c(N)c1C)S(=O)(=O)c1ccccc1` the growth inhibition was -25.3% (inactive). For `COc1ccc(C(=O)C2CC(=O)NC2=O)cc1` (stereo not given), the growth inhibition was -0.4% (inactive). For `NS(=O)(=O)c1ccc(NC(=S)/N=C\c2c(O)[nH]c(=O)[nH]c2=O)cc1`, the growth inhibition was -11% (inactive). In the case of `COc1ccc2c(c1)C(C)(C(N)=O)CCC2` (stereo not given), the growth inhibition is reported as -13.2% (inactive). For `COc1c2occc2c(Br)c2ccc(=O)oc12`, the growth inhibition was 8.6% (inactive). For `COC(=O)C1N=CSCC1(C)O` (stereo not given), the growth inhibition was -16.4% (inactive). For `CC(=O)OCC1OC(n2cc(CBr)nn2)C(OC(C)=O)C(OC(C)=O)C1OC(C)=O` (stereo not given), the growth inhibition was -19.9% (inactive). In the case of `CCOC(=O)/C(=C(/N)C1OC(COC(c2ccccc2)(c2ccccc2)c2ccccc2)C2OC(C)(C)OC12)C1CC(=O)N(C)C1=O` (stereo not given), the growth inhibition is reported as 41.5% (inactive). In the case of `COc1ccc(C(O)c2ccc(C)cc2)cc1` (stereo not given), the growth inhibition is reported as -17.3% (inactive). With `CN=S(=O)(OCCCCOS(=O)(=NC)c1ccc(C)cc1)c1ccc(C)cc1` (stereo not given) the growth inhibition was -71.5% (inactive).
